High-throughput results: PubChem BioAssay, University of Kansas High Throughput Screening Laboratory
Shown are actives, neighbours in structure and some others; about 3.5% of the full set was active somewhere.
mHTT CaM bind: disrupts binding of mutant huntingtin to calmodulin; P42858; AlphaScreen His-mHTT/GST-CaM binding, luminescence; inhibition, % at 15 µM; 190,000 compounds, 3.6% hits
Target sequence (P42858 whole entry, looked up, change not shown): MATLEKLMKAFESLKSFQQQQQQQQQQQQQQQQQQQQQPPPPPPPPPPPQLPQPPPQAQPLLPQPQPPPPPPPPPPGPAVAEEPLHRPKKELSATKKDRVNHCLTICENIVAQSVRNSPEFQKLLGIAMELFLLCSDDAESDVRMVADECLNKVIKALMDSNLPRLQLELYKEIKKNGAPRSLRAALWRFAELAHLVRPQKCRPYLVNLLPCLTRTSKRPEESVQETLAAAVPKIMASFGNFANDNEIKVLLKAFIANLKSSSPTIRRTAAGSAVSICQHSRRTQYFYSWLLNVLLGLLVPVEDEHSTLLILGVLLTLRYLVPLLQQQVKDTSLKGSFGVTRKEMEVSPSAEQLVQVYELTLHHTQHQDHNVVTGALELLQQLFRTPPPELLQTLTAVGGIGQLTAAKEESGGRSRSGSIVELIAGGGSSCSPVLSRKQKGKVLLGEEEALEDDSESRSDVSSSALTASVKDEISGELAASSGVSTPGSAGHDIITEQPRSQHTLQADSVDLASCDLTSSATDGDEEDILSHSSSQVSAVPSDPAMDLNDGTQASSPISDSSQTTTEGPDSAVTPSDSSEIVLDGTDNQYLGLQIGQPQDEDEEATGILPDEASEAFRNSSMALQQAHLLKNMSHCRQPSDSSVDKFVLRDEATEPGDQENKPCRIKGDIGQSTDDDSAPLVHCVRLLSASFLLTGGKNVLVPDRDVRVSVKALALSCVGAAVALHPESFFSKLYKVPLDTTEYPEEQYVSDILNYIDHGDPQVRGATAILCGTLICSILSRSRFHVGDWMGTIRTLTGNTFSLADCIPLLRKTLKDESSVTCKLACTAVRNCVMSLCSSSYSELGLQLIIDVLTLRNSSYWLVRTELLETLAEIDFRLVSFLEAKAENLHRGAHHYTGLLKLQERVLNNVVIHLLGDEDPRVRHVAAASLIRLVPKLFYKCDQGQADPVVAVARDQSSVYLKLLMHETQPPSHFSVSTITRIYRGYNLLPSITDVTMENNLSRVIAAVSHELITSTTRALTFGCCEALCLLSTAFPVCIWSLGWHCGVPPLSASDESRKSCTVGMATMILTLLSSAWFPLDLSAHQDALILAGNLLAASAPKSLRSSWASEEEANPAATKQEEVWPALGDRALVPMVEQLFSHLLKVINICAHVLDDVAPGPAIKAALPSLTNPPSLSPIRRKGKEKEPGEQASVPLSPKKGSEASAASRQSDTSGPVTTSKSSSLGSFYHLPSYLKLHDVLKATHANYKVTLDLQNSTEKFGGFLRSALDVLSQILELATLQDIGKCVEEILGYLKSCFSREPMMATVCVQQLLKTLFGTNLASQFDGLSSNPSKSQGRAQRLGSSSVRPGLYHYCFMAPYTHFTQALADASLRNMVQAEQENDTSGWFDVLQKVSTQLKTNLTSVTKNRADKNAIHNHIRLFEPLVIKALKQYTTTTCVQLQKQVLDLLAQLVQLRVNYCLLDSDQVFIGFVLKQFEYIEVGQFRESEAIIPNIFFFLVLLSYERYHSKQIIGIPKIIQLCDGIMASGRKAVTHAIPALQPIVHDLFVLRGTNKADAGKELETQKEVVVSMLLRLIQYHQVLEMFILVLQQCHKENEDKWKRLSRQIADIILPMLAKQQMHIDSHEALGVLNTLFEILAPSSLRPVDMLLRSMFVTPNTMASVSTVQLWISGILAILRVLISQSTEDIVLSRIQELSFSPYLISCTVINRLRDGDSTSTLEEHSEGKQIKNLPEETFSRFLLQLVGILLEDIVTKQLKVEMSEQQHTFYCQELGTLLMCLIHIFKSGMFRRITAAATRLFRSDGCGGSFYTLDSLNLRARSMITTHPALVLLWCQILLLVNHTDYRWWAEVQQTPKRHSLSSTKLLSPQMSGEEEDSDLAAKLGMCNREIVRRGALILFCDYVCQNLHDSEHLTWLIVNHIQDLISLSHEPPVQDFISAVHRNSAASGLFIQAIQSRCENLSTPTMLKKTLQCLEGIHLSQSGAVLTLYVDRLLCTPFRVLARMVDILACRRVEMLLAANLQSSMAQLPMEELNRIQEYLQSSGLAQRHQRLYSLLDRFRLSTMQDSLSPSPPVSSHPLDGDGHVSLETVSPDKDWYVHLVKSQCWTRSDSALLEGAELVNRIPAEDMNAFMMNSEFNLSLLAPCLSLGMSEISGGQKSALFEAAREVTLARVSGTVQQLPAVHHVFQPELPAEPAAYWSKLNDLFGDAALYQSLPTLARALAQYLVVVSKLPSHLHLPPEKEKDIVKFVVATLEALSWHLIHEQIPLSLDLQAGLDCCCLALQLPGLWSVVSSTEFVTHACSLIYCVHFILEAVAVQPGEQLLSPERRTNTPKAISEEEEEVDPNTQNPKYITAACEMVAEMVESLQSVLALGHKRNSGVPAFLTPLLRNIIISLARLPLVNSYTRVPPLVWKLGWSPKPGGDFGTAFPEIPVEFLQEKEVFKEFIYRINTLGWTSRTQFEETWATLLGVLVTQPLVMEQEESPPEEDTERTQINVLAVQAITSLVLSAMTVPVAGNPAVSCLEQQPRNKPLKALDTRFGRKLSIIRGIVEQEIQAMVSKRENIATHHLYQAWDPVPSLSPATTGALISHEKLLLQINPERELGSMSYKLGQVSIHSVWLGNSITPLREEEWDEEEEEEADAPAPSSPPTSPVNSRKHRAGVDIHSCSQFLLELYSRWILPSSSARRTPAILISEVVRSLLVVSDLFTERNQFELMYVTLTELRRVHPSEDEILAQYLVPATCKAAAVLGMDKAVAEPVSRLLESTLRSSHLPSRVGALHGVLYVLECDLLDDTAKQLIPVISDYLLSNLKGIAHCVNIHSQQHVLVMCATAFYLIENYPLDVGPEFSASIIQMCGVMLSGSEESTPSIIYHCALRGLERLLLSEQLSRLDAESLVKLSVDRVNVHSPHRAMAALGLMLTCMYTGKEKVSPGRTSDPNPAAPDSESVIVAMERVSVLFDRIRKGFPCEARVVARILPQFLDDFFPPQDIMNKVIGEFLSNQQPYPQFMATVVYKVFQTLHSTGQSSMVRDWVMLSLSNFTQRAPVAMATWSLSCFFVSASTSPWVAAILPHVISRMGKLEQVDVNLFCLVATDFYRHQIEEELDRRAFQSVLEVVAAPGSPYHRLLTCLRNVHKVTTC
Pf apPOL inh: Pf-apPOL DNA polymerase inhibition. 210,000 compounds, 0.25% hits. AID 1794808. Recombinant Pf-apPOL, molecular beacon fluorescence, 1.5 h. inhibition, % at 10 µM
Large screens that a line does not name were inactive. Rule as the data show it: active = inhibition above about 50%; inactive = the rest.

Cc1cccc2c(=O)n(C3CCN(S(=O)(=O)c4ccccc4F)CC3)cnc12	none
COc1ccc(CNC(=O)C2CC(=O)N(c3ccc4oc(C)nc4c3)C2)cc1OC (centres undefined)	none
COc1ccc(-c2cccc([C@H]3[C@@H]4C=CCC[C@@]4(C)C(=O)N3Cc3ccccc3)c2)cc1	mHTT CaM bind 69.6
Nc1nc2ccccc2n1Cc1ccc(Br)cc1	none
O=C(c1cccc(N2CCNC(c3ccccc3)C2)n1)N1CCN(c2ccccc2)CC1 (centres undefined)	none
NC(N)=NN=C1CCc2ccccc21	none (no result: mHTT CaM bind)
COc1cc(CN2CCN(c3cccc(C)c3C)CC2)cc(Br)c1O	mHTT CaM bind 55
O=C1OC(c2ccc(F)cc2)=N/C1=C\c1ccccc1	none
C[C@H](c1ccccc1)N1C[C@@H](COCc2ccccc2)Oc2cc(N3CCC[C@@H]3CO)ccc2S1(=O)=O	mHTT CaM bind 68.3
C=CCOc1ccc(Cl)cc1C1C2=C(CC(C)(C)CC2=O)N(C)C2=C1C(=O)CC(C)(C)C2	none
O=C(CN1CCN(C(=O)Nc2ccc(Br)cc2)CC1=O)Nc1ccccc1F	none
O=C(Nc1cccc(NC(=O)c2cccc(F)c2)c1)c1cccc(F)c1	none
Cc1cc(OCC(=O)NC(C)C)ccc1Cl	mHTT CaM bind 90
Cc1c(Cl)cccc1S(=O)(=O)NCCC1CCN(C(=O)c2ccccc2)CC1	mHTT CaM bind 52.8
N#CC(C(N)=O)=C1SC=C(c2ccc(Br)cc2)N1Cc1ccccc1	none (no result: mHTT CaM bind)
CCOc1ccc(N=Cc2nc(-c3ccccc3)oc2O)cc1	none
CC1CCN(c2ccc(N3CCC(C(=O)NCc4ccccn4)CC3)nn2)CC1	mHTT CaM bind 71
CN(C)CCNC(=O)C1CCN(c2nc3ccccc3o2)CC1	none
Cc1noc(C)c1C1CCCN1C(=O)c1cc(C(F)(F)F)n(C)n1 (centres undefined)	none
Cc1cccc(N2CCN(c3ccc(SCC(=O)Nc4cccc(F)c4)nn3)CC2)c1	none
CCCCC1(C)OC(=O)C(=Cc2ccc(N(CC)CC)cc2)C(=O)O1 (centres undefined)	none
COc1ccc(C(=O)NC(Nc2ccc([N+](=O)[O-])cc2)C(Cl)(Cl)Cl)cc1 (centres undefined)	none
Cc1ccc(CN2CCc3nc(N4CCC(C)CC4)ncc3C2)cc1C	mHTT CaM bind 72
CN(C)c1ccc(CNc2ccc3c(c2)ncn3C(C)(C)C)cc1	mHTT CaM bind 78
O=C(Nc1c(Cl)cc(Cl)cc1Cl)c1ccncc1	none
CS(=O)(=O)C1Cc2ccccc2CN1C(=O)Nc1cccc(C(F)(F)F)c1 (centres undefined)	none
COc1ccc(Cl)cc1NC(=O)C1CCCN(c2nnc3ccccn23)C1 (centres undefined)	none
CCN(CC)CCCC(C)Nc1ncnc(N)c1[N+](=O)[O-] (centres undefined)	none
COC(CNC(=O)c1cc(S(=O)(=O)N2CCC(C)CC2)ccc1F)OC	none
O=C1Nc2cc(C(=O)N3CCN(c4cccc(Cl)c4)CC3)ccc2N2CCCCC12 (centres undefined)	mHTT CaM bind 93
Clc1ccc(C2=NN3C(C2)c2ccccc2OC3c2ccco2)cc1 (centres undefined)	mHTT CaM bind 87
Cc1cccnc1NC(c1ccc([N+](=O)[O-])cc1)c1ccc2cccnc2c1O (centres undefined)	mHTT CaM bind 100
Cc1nc(-c2cn(C)c3ncccc23)sc1C(=O)NCc1ccccc1	none
Cc1oc2ccn(Cc3ccc(F)cc3)c(=O)c2c1C(=O)N1CCN(C(C)C)CC1	none
O=C1Nc2ccc(Cl)cc2/C1=C/c1ccc(Cl)cc1	none
CCOc1cccc2cc(-c3nnc(NC(=O)Cc4cccs4)o3)oc12	none
COc1cc(OC)c(C2N(c3ccc(Cl)cc3)C(=O)C3CCCN32)cc1OC (centres undefined)	mHTT CaM bind 67
CC(NC(=O)c1cn2ccccc2n1)c1cccnc1 (centres undefined)	none
O=C(COc1ccccc1)NC(c1ccccc1)c1cc(Cl)c2cccnc2c1O (centres undefined)	mHTT CaM bind 100
COc1ccc(-c2c(C#N)c(N)n3c(nc4ccccc43)c2C#N)cc1	mHTT CaM bind 94.0
CC1(c2ccccc2)CC(C)(C)N2C(=O)C(=O)c3cccc1c32 (centres undefined)	mHTT CaM bind 80
Clc1cccc(CN2CCc3nc(N4CCN(c5ccccn5)CC4)ncc3C2)c1	none
Cc1ccc(NC(=O)N2CCCC(CCC(=O)NCc3cccc(C(F)(F)F)c3)C2)cc1 (centres undefined)	none
Fc1ccc(C2Nc3cccc4cccc(c34)N2)cc1	mHTT CaM bind 52.1 (no result: Pf apPOL inh)
NC(=O)C1CCCN(c2nnc3ccc(C(F)(F)F)cn23)C1 (centres undefined)	none
COc1ccc(-c2cn(CC(=O)N3CCCCC3)c(=O)o2)cc1	none
COc1cc(OC)c2ccc(=O)oc2c1C(CCN1CCCC1)c1ccc2c(c1)OCO2 (centres undefined)	none
COc1cc(C(CCN2CCCCC2)c2c(OC)cc(OC)c3c2OC(=O)CC3c2ccc(N(C)C)cc2)cc(OC)c1OC (centres undefined)	mHTT CaM bind 78.3
O=C(NCc1cccnc1)c1ccc(N2CCN(c3ccccn3)CC2)c([N+](=O)[O-])c1	none
OCCNCCOc1ccc(Br)cc1Cl	mHTT CaM bind 100
Cn1c(=O)c(N2CCN(C(=O)C3(c4ccccc4)CC3)CC2)nc2ccccc21	none
Oc1c(Cl)cc(Cl)cc1C=NNC(=S)NCC1CCCO1 (centres undefined)	Pf apPOL inh 70 (no result: mHTT CaM bind)
COc1cccc(-c2nc(C3CCN(S(=O)(=O)c4c(C)cc(C)cc4C)CC3)no2)c1	none
COc1cc(C)c(C)cc1S(=O)(=O)NCCCc1ccc(N(C)C)cc1	mHTT CaM bind 57
O=C(O)c1ccc(C2Nc3ccc(I)cc3C3C=CCC32)cc1 (centres undefined)	mHTT CaM bind 97
CC(Oc1ccccc1)C(=O)N1CCCC1 (centres undefined)	none
COc1c(C(C)C)cc(NC(C)=O)cc1C(C)C	none
O=C(O)c1ccc(C2Nc3ccc(F)cc3C3C=CCC32)cc1 (centres undefined)	mHTT CaM bind 79
O=C(NCCCN1CCN(c2cccc(Cl)c2)CC1)C1(n2cccc2)CCCCC1	mHTT CaM bind 97.7
COCCCNC(=O)c1cccc(Cl)c1	none
COCCNC(=O)C1Cc2ccccc2N2CCN(c3cccc(Cl)c3)CC12 (centres undefined)	mHTT CaM bind 57.1
COc1ccc(C(F)(F)F)cc1NC(=O)CSc1ccc(-n2cccn2)nn1	none
CC(=O)Nc1ccc(S(=O)(=O)Nc2ccc3c(c2)oc2ccccc23)cc1	none
O=C(NCc1ccccc1F)c1cc2n(n1)CCCN(Cc1ccc(Cl)cc1)C2=O	none
Cc1cc(C(=O)N2CCC3(CC2)OCCO3)c2ccccc2n1	none
CCOc1cc(C(=O)Nc2ccc(N3CCCC3)cc2)cc(OCC)c1OCC	mHTT CaM bind 79
CCCC(=O)NC(/C=C/c1ccccc1)c1cc([N+](=O)[O-])c2cccnc2c1O (centres undefined)	none
Cc1ccc(C(=O)N2CCCC(c3nc(CCNC(=O)C(C)C)cs3)C2)s1 (centres undefined)	none
O=C(COc1ccc([N+](=O)[O-])cc1)c1ccc(Br)cc1	none
Cc1ccc(CNC(=O)c2cccn3c(=O)c4ccc(Cl)cc4nc23)cc1	none
Cc1cc2cc(CNC(=O)c3ccccc3[N+](=O)[O-])ccc2n1C	none
Cc1nc2c(C(=O)NCCc3ccccc3)cnn2c(C)c1Cc1ccc(F)cc1	mHTT CaM bind 80.0
CCOC(=O)N1CCN(C(=O)CSc2ncc(CO)n2Cc2ccc(C)cc2)CC1	none
